# Results from PubChem BioAssay (NCATS).
# Inconclusive results are not listed. Entries that show only a call come without a potency. Active and inactive are the calls of the source. Unless noted, calls follow the shape of the dose curve; as a rule, active = well fitted curve in the direction sought with a large enough effect; inconclusive = small, poorly fitted or top-dose-only effect, or another doubt; inactive = no such curve, though single readings can be large; an effect the other way counts as inactive or inconclusive.
# Legend:
# [1] = Dual reporter qHTS for agonist of Pregnane X Receptor (hPXR) against the NCATS DSHEA and TCM libraries: Fluorescence readout (AID 1920058)
# How it was run: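 Fluorescence read-out for cell viability: CellTiter-Fluor, 1 h at 37 °C, Ex/Em 405/540 nm. This followed ~24 h treatment of hPXR-Luc HepG2 cells with substances in agonist mode.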
# [2] = biological target: Nuclear receptor subfamily 1 group I member 2 (Homo sapiens) (UniProt O75469); assay: Dual reporter qHTS for agonist of Pregnane X Receptor (hPXR) against the NCATS DSHEA and TCM libraries: Luminescence readout (AID 1920059)
# Nuclear receptor subfamily 1 group I member 2 (Homo sapiens), sequence (O75469 whole entry, looked up): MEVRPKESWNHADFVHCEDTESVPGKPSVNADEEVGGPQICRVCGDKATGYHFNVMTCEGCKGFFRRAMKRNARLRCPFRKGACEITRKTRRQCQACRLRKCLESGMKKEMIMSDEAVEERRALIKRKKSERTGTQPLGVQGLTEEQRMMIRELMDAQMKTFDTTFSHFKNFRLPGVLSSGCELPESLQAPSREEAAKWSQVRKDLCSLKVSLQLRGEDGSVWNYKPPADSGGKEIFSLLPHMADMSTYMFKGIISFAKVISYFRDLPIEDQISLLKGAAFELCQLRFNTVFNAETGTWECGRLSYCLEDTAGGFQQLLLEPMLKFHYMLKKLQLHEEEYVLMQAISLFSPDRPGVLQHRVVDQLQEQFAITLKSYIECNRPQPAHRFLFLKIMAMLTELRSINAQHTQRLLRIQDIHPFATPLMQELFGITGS
# How it was run: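 hPXR-Luc HepG2 cells, 2000/well in 5% charcoal-stripped FBS medium, attached 5 h, then exposed 24 h at 37C to compounds. Viability by CellTiter-Fluor, then luciferase luminescence with ONE-Glo.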
# [3] = biological target: Nuclear receptor subfamily 1 group I member 2 (Homo sapiens) (UniProt O75469); assay: Dual reporter qHTS for antagonist of Pregnane X Receptor (hPXR) against the NCATS DSHEA and TCM libraries: Luminescence Readout (AID 1920060);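 also: HepG2 cells carrying hPXR luciferase reporter stimulated with rifampicin at 2 µM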
# How it was run: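 hPXR-Luc HepG2 cells exposed 24 h at 37 C to compounds with 2 uM rifampicin in antagonist mode; luciferase luminescence measured by ONE-Glo, with CellTiter-Fluor viability read beforehand.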
# [4] = Dual reporter qHTS for antagonist of Pregnane X Receptor (hPXR) against the NCATS DSHEA and TCM libraries: Fluorescence Readout (AID 1920061)
# From the text: Assay Development and Screening Technology Laboratory (ADST)
# National Center for Advancing Translational Sciences (NCATS), Rockville, MD
# National Institute of Health (NIH), Bethesda, Maryland
# Dietary Supplements and Natural Products have minor oversight of their safety and efficacy. We assembled a collection of Dietary Supplements and Natural Products (DSNP) as well as Traditional Chinese Medicinal (TCM) Plant extracts, which were screened against an in vitro panel of assays, including a liver cytochrome p450 enzyme panel, CAR/PXR signaling pathways, and P-gp transporter assays, to assess their activity. This pipeline facilitated the interrogation of Natural Product-Drug Interaction (NaPDI) through prominent metabolizing pathways. In addition, we compared the activity profiles of the DSNP/TCM substances with those of an approved drug collection. […] Overall, we highlight four significant bioactivity profiles (measured by p-values) as examples of this prediction. […] To profile potential P-gp activity, a differential cell viability was measured against two cell lines: a parental KB-3-1 human cervical adenocarcinoma cell line and the drug-resistant subline KB-8-5-11 that overexpresses P-gp. […]
# 8; Read; Fluorescence; ViewLux plate reader. […]
# 11; Read; Luminescence; ViewLux plate reader. […]
# [5] = biological target: Tyrosyl-DNA phosphodiesterase 1 (Homo sapiens) (UniProt Q9NUW8); assay: Confirmation Assay for Inhibitors of Tyrosyl-DNA Phosphodiesterase (TDP1) (AID 489007); conditions: recombinant human TDP1 enzymatic activity, dose-response; also: potency is read from the fitted curve at half-maximal effect; nearly all actives have a fitted effect of over 40% in size
# Tyrosyl-DNA phosphodiesterase 1 (Homo sapiens), sequence (Q9NUW8 whole entry, looked up): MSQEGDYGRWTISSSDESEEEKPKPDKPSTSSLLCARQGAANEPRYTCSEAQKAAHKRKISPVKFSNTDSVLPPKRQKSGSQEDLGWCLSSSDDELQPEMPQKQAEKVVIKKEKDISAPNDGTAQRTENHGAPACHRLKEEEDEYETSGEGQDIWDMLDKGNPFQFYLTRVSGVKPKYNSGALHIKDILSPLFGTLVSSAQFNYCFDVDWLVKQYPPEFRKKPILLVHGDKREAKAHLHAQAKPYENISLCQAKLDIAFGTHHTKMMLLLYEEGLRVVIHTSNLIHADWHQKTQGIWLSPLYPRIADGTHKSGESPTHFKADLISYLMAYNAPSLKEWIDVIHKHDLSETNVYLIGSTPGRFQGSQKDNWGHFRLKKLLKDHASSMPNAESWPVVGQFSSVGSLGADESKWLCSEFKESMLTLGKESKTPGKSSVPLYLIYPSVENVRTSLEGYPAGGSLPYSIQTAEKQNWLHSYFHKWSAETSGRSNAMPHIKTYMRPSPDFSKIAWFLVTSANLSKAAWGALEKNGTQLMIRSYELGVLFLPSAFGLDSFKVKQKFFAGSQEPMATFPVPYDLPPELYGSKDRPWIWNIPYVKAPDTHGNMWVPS
# From the text: Human tyrosyl-DNA phosphodiesterase I (Tdp1) is a rational anticancer target because this enzyme is involved in the repair of DNA lesions created by the trapping of human DNA topoisomerase I (Top1) following treatment by anticancer agents such as camptothecins. Recombinant Tdp1 was expressed and purified from E. coli in the laboratory (Anthony et al, Nucleic Acids Research, 2007, Vol. 35, 4474-4484). A Tdp1 DNA substrate bearing a 5' biotin and a 3' phospho-tyrosine was obtained by custom synthesis. This oligonucleotidic DNA substrate was subsequently coupled to a fluorescein isothiocyanate (FITC) group via the free amino group present on the phospho-tyrosine. Tdp1 was screened against the NCGC small molecule library using the AlphaScreen (AS) detection method in which a streptavidin donor AS bead is bound at the 5' end and an anti-FITC AS acceptor bead is bound at the 3' end of the DNA oligonucleotidic substrate. In the presence of Tdp1, the enzyme cleaves the tyrosine-FITC group, leaving a 3' end phosphate on the DNA substrate. This cleavage reaction results in a loss of signal in AS.
# This BioAssay is a confirmation of followup compounds from primary TDP1 screen (AID:485290)
# NIH Molecular Libraries Probe Production Network [MLPCN] […]
# 3 ul of Tdp1 enzyme is dispensed to 1536-well Kalypsys black solid bottom plates. […] The detection is then performed on a PerkinElmer Envision reader.
# [6] = HTS Assay for Allosteric Antagonists of the Human D2 Dopamine Receptor: Hit Validation in HTRF (AID 624455)
# How it was run: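 HTRF read-out; cells stably expressing D1 receptor; hits scored for inhibition of D1-mediated response. Primary screen: calcium flux, force-coupled inducible Hek293 Trex D2 line, antagonism vs EC80 dopamine.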
# [7] = qHTS Assay for Identification of Small Molecule Antagonists for NFkB Signaling Pathway (AID 895; active = well fitted inhibition curve with a large enough effect in the signal ratio, with a control signal flat, not every such curve was filed as active; the % refers to the signal ratio; also: potency is read from the fitted curve at half-maximal effect)
# How it was run: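 ME-180 NFkB-bla cells (beta-lactamase under NFkB response element), plated overnight, treated with compound then 10 pM TNF alpha (about EC50) for 5 hrs at 37 C. LiveBLAzer FRET read at 460/530 nm emission, 405 nm excitation.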
# [8] = biological target: ATPase family AAA domain-containing protein 5 (Homo sapiens) (UniProt Q96QE3); assay: Validation screen for small molecules that inhibit ELG1-dependent DNA repair in human embryonic kidney (HEK293T) cells expressing luciferase-tagged ELG1 (AID 493107); also: potency is read from the fitted curve at half-maximal effect; nearly all actives have a fitted effect of over 70% in size
# ATPase family AAA domain-containing protein 5 (Homo sapiens), sequence (Q96QE3 whole entry, looked up, the tested form may be a part): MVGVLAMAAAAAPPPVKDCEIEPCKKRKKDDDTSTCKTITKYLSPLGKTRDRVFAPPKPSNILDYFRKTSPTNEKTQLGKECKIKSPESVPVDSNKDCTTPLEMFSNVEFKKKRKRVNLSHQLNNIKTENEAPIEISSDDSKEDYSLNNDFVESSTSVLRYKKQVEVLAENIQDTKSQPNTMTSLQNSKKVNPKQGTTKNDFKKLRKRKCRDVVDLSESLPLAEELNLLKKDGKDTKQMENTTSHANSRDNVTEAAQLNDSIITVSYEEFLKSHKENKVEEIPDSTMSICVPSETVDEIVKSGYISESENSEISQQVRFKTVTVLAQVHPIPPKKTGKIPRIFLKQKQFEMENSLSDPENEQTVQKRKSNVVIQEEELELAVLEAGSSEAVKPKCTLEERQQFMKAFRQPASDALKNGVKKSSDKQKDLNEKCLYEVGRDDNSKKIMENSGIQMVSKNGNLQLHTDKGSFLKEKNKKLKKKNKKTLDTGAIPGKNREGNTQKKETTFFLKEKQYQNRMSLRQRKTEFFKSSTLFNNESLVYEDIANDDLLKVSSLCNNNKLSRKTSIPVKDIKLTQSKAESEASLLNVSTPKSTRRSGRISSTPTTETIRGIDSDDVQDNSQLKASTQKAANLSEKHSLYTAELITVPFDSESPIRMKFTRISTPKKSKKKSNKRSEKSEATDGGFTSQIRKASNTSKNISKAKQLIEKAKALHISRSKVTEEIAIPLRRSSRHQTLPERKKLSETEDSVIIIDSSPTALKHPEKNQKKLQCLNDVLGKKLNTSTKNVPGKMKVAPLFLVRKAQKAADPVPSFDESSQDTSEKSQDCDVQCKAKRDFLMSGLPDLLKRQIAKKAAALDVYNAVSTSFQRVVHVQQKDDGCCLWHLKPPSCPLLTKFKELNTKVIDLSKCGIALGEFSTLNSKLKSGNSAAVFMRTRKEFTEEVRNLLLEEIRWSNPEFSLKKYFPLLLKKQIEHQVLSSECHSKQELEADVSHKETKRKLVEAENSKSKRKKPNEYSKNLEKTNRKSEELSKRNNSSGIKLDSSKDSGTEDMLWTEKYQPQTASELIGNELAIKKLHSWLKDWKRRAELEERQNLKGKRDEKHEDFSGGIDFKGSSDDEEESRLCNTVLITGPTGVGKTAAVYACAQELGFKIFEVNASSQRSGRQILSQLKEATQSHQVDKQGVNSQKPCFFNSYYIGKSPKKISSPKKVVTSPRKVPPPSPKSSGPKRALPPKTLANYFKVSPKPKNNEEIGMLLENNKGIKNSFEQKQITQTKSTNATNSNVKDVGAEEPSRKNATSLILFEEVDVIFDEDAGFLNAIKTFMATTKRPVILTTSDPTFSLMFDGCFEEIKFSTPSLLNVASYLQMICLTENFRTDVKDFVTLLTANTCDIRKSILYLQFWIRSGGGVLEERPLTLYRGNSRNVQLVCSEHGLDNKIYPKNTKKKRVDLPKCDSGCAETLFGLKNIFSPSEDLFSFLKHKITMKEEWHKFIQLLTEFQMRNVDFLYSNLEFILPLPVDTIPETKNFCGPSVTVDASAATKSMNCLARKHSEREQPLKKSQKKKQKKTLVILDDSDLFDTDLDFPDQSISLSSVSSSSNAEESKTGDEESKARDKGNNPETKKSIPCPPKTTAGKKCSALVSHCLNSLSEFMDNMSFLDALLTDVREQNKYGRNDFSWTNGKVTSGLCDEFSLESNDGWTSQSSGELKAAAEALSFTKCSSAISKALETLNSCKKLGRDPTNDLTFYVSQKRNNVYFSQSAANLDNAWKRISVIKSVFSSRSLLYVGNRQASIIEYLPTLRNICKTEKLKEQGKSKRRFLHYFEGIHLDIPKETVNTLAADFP
# How it was run: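 ELG1-luciferase HEK293T reporter; 5-fluorouridine + compound/DMSO, 16 hr, 37 °C, 5% CO2; ONE-Glo 30 min RT; luminescence read, qHTS format.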
# [9] = qHTS for Inhibitors of ATXN expression: Validation (AID 588378); also: potency is read from the fitted curve at half-maximal effect; nearly all actives have a fitted effect of over 75% in size
# How it was run: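 Luciferase luminescence (Bright-Glo) from an ATXN2-FFLuc HEK293 line after 24 h compound exposure at 37 °C, preceded by a CellTiter-Fluor fluorescence viability read. Serial dilutions of a reference ATXN2 inhibitor and a luciferase inhibitor served as controls.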
compound,measurement,setting,value
C=C(C)[C@@H]1CC=C(C=O)CC1,outcome,[1],inactive
same,outcome,[2],inactive
same,outcome,[3],inactive
same,outcome,[4],inactive
NC1C=CC=C(C(=O)O)C1 (centres undefined),Potency,[5],1.12 µM (active)
Cn1ccnc1,outcome,[6],inactive
Brc1c(Br)c(Br)c2n[nH]nc2c1Br,Potency,[7],5.01 µM (active)
same,Potency,[8],25.9 µM (active)
same,Potency,[9],28.2 µM (active)
